Laboratory results taken from the supplement of paper PMC11732987, “Enantioselective OTUD7B fragment discovery through chemoproteomics screening and high-throughput optimisation” (Communications Chemistry, 2025).

Assays:
Experiment in all cases: log2 ratio of Biotin-Ahx-Ub-VS probe labelling (fragment/DMSO); higher = less target engagement (more negative = stronger competition), active = hit call of the paper (q ≤ 0.05, log2 ratio ≤ -1)
Conditions in all cases: compound concentration: 200 uM; treatment time: 3 h
ALG13 = biological target: T1, ALG13 (UniProt Q9NP73)
T1 sequence (whole entry): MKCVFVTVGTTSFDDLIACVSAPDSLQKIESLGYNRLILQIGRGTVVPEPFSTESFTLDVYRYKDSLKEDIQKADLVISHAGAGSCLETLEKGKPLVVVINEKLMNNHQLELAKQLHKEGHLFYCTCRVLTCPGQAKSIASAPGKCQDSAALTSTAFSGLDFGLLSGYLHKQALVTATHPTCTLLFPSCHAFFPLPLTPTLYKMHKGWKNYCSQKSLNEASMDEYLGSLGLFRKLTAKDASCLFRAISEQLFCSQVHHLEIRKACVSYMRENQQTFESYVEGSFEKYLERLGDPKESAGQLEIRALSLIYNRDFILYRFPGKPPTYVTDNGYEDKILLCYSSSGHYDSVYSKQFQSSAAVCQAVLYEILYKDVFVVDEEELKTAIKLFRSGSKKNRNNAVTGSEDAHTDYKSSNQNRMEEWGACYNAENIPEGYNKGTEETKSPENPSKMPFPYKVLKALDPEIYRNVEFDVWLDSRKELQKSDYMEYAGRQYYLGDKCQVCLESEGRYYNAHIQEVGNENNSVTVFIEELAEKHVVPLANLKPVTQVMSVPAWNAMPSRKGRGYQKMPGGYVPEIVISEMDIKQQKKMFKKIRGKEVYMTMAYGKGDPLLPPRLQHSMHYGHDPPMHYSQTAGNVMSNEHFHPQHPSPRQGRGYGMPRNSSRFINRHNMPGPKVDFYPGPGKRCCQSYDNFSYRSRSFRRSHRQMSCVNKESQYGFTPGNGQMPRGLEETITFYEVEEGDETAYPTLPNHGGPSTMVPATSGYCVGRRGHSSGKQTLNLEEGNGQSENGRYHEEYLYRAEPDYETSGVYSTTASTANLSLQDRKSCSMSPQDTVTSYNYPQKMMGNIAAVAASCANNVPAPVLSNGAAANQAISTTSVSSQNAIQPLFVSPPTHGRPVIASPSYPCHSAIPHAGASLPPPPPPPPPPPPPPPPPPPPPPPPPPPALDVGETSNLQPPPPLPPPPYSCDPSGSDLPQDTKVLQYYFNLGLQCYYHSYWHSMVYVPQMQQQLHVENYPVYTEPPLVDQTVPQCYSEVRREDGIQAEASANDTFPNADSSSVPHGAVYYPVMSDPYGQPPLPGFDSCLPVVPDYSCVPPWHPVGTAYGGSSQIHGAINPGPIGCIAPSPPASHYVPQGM
How it was run: (§1)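 HEK293T lysate (495 µg per sample, in Tris/CHAPS/IGEPAL buffer with protease inhibitors) was exposed in triplicate for 3 h to fragment at 200 µM or to vehicle, then to Biotin-Ahx-Ub-VS at 0.5 µM final for 1 h. Labelled DUBs were enriched on NeutrAvidin, digested with LysC and trypsin, and analysed by diaPASEF LC-MS/MS. Spectronaut label-free quantities were normalised to the global median, and values are average log2 ratios of fragment over vehicle from an unpaired t-test. Only proteins with ≥2 unique peptides were used.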

ATXN3 = ATXN3 (UniProt P54252)
How it was run: as §1

BAP1 = biological target: T2, BAP1 (UniProt Q92560)
T2 sequence (whole entry): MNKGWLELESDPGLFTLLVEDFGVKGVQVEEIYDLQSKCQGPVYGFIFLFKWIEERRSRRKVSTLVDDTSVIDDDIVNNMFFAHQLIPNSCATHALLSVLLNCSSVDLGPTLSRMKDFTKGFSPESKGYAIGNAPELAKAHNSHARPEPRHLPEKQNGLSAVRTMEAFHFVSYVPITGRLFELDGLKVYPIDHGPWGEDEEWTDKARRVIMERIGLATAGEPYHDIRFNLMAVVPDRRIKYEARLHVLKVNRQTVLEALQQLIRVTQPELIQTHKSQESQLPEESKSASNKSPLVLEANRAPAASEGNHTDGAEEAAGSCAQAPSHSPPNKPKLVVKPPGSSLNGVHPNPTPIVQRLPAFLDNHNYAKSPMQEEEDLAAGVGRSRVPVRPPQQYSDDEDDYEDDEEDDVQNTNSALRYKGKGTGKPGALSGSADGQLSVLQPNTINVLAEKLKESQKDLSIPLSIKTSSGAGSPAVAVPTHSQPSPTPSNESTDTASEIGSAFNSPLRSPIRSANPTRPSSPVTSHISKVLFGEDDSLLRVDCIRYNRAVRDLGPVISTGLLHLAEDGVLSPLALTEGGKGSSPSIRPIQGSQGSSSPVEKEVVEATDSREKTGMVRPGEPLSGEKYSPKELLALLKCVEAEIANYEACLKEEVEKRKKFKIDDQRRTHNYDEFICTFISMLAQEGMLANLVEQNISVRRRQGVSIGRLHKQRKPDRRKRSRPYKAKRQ
How it was run: as §1

EIF3F = EIF3F (UniProt O00303)
How it was run: as §1

EIF3H = EIF3H (UniProt O15372)
How it was run: as §1

FAM105A = biological target: T3, FAM105A (UniProt Q9NUU6)
T3 sequence (whole entry): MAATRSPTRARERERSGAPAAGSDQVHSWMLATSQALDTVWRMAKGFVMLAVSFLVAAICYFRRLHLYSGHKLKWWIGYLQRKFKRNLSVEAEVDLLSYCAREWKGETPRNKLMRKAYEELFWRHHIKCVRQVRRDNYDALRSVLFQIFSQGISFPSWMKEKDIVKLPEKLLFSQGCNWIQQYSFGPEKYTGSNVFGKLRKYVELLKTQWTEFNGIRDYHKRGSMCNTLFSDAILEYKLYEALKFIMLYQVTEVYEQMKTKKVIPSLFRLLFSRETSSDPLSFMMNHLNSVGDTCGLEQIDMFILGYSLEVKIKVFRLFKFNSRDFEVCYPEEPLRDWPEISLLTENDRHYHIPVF
How it was run: as §1

OTUB1 = OTUB1 (UniProt Q96FW1)
How it was run: as §1

OTUD4 = biological target: T4, OTUD4 (UniProt Q01804)
T4 sequence (whole entry): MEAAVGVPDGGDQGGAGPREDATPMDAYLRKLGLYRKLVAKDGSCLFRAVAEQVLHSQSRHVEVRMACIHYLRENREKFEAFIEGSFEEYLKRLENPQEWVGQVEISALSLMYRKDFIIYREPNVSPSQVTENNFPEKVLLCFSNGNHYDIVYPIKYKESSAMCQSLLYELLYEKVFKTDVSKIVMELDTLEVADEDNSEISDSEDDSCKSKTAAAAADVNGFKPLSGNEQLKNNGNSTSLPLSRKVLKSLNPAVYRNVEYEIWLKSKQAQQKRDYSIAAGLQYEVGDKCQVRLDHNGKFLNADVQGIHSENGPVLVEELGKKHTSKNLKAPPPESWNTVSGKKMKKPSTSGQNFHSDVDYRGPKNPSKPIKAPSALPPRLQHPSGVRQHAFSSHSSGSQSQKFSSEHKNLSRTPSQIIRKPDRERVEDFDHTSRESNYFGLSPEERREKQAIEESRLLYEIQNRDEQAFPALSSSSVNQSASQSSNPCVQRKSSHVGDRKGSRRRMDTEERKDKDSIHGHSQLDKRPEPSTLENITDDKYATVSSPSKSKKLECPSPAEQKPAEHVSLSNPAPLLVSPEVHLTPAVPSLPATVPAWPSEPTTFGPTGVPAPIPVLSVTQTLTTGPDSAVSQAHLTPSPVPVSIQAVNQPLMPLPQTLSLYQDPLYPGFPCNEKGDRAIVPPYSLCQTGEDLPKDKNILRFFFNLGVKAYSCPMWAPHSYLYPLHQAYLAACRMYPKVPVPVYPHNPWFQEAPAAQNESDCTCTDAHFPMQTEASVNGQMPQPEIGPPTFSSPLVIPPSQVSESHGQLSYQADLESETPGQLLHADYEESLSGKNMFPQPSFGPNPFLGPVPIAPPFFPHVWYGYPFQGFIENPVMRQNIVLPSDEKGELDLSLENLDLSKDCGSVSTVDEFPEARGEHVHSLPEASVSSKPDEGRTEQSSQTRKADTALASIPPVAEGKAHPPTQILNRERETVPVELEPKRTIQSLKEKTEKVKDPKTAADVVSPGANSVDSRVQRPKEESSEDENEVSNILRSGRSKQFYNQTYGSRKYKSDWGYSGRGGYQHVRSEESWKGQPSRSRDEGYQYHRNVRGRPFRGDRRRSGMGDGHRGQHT
How it was run: as §1

OTUD5 = biological target: T5, OTUD5 (UniProt Q96G74)
T5 sequence (whole entry): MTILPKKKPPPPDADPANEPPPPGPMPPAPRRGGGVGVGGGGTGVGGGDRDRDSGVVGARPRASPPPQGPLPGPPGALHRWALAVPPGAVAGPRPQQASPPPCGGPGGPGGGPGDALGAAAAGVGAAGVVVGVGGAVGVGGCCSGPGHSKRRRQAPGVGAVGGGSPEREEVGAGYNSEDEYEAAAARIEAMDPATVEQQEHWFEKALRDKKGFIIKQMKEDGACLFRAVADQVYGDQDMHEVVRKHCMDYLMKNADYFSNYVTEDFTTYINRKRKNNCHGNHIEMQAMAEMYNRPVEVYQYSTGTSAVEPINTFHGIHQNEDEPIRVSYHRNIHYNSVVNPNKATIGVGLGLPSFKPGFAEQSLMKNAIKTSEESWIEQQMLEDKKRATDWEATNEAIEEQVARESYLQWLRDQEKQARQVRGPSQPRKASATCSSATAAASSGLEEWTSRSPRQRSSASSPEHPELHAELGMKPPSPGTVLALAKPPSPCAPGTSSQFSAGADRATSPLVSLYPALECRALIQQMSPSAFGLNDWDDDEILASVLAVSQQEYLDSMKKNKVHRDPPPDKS
How it was run: as §1

Measured: log2 ratio of Biotin-Ahx-Ub-VS probe labelling

Chain of OTUB1 (Q96FW1 whole entry): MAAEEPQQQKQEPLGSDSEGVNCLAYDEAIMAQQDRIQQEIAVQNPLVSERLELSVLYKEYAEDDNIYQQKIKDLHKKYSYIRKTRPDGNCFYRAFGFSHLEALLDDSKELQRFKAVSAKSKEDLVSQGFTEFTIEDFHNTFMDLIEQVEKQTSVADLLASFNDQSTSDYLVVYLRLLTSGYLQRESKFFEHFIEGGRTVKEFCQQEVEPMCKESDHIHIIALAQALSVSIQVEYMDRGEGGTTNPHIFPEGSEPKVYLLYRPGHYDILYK
Chain of EIF3H (O15372 whole entry): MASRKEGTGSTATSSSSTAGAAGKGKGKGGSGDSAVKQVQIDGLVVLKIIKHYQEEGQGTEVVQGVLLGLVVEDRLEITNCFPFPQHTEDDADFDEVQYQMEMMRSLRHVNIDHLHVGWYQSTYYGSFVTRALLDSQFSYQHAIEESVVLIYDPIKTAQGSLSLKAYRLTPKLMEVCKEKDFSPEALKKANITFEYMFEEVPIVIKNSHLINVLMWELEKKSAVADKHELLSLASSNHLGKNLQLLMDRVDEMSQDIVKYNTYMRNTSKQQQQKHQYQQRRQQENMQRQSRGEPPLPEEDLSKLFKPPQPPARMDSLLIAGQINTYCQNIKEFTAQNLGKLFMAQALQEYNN
Chain of ATXN3 (P54252 whole entry): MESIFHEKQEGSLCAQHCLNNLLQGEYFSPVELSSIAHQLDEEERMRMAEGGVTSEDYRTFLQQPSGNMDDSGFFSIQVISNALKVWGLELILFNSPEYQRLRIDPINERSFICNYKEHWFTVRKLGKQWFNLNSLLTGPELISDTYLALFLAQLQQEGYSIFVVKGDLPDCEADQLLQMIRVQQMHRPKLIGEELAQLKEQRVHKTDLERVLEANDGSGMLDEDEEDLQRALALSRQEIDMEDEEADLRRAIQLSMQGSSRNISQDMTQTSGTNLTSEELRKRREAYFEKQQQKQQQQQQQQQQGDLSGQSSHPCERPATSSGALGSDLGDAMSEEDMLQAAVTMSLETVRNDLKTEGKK
Chain of EIF3F (O00303 whole entry): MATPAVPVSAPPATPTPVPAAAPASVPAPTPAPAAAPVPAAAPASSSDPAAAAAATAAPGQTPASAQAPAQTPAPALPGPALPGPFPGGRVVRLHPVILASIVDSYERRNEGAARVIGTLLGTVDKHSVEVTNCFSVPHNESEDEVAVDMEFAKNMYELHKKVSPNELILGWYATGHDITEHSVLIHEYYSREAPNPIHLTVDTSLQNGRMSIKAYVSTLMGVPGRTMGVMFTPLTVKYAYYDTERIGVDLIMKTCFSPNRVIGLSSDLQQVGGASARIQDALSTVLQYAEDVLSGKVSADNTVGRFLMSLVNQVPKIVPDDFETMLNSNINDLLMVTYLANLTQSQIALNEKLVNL

O=C(CN1CCN(C(=O)CCl)CC1)Nc1cccc(F)c1
inactive: ALG13 -0.606 | ATXN3 -0.412 | BAP1 -0.967 | EIF3F -0.00546 | EIF3H 0.149 | FAM105A 0.21 | OTUB1 -0.291 | OTUD4 -0.422 | OTUD5 -0.511
